High-throughput results as filed in PubChem.
GAA spleen mod = qHTS Assay for Inhibitors and Activators of Human alpha-Glucosidase From Spleen Homogenate; Potency, µM (top dose mostly 79.9 µM), without a hit: top-dose activity change, negative = inhibition, hits mostly inhibitors; Lysosomal alpha-glucosidase (Homo sapiens), P10253; 240,000 tested, 0.006% active; human spleen homogenate, 4-MU-alpha-glucoside fluorescence; AID 2112, 2009;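 also: potency is read from the fitted curve at half-maximal effect; 0% = enzyme with vehicle and -100% = no enzyme basal signal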
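Compounds were titrated against alpha-glucosidase in spleen homogenate at pH 5.0, with 1 mM 4-methylumbelliferyl substrate for 40 min at 37 C. Reactions were quenched with pH 10 NaOH/glycine and fluorescence measured.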
GLA spleen mod = qHTS Assay for Inhibitors and Activators of Human alpha-Galactosidase From Spleen Homogenate; Alpha-galactosidase A (Homo sapiens), P06280; human spleen homogenate, 4MU-alpha-Gal fluorescence, 40 min; Potency, µM (highest dose often 80 µM), inactives show top-dose activity change, negative = inhibition, hits mostly inhibitors; 240,000 tested, 0.008% active;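 also: potency is read from the fitted curve at half-maximal effect; 0% = enzyme with vehicle and -100% = no enzyme basal signal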
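Inhibition or activation of alpha-galactosidase in human spleen homogenate is scored by 4-MU fluorescence after 40 min at 37C, pH 5.0, with 1 mM substrate. AC50s come from concentration-response fitted to the Hill equation.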
GLA inh pH 4.5 = qHTS Assay for Inhibitors of Human alpha-Galactosidase at pH 4.5; Alpha-galactosidase A (Homo sapiens), P06280; purified enzyme, 4-MU-alpha-Gal fluorescence, pH 4.5; activity change, negative = inhibition, % at 105 µM; 230,000 tested, under 10 active;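 also: 0% = full activity with enzyme and -100% = basal without enzyme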
Target sequence (P06280 whole entry, looked up): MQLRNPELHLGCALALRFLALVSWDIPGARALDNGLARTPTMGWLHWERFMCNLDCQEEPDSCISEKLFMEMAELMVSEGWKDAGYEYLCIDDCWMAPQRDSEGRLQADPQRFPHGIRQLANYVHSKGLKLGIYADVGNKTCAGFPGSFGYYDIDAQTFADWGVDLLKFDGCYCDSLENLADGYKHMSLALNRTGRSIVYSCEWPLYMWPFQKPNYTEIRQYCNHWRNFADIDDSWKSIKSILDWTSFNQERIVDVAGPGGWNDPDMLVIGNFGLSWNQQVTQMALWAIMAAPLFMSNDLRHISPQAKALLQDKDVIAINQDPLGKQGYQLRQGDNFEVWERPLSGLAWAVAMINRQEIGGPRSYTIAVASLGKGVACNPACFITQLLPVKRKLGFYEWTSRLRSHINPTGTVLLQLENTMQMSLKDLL
GAA inh = qHTS Assay for Inhibitors of Human alpha-Glucosidase as a Potential Chaperone Treatment of Pompe Disease; Lysosomal alpha-glucosidase (Homo sapiens), P10253; purified human GAA, 4-MU-alpha-glucoside fluorescence; Potency, µM (highest dose often 76.9 µM), without a hit: at the highest dose activity change, negative = inhibition, most hits filed as inhibitors; 200,000 tested, 0.005% active; AID 1466, 2008;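 also: potency is read from the fitted curve at half-maximal effect; plate controls were uninhibited enzyme wells for no effect and no-enzyme background for full effect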
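Fluorescence at Ex 365/Em 440 nm from 4-methylumbelliferone reported enzyme activity after 20 min at room temperature. Reactions used 4 nM enzyme and 400 uM substrate at pH 5.0; curves fitted with the Hill equation.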
GAA glycogen mod = qHTS Assay for Inhibitors and Activators of Human alpha-Glucosidase Cleavage of Glycogen. Lysosomal alpha-glucosidase (Homo sapiens), P10253. 300,000 tested, 0.38% active. recombinant GAA, glycogen substrate, Amplex Red glucose oxidase fluorescence. Potency, µM (highest dose often 76.4 µM), without a hit: top-dose activity change, negative = inhibition, usual class: inhibitors;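 also: potency is read from the fitted curve at half-maximal effect; 0% = full enzyme reaction and -100% = no-enzyme basal signal; the screen sought inhibitors and activators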
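qHTS, 1536-well; enzyme 4 nM final; cpd up to 77 uM; substrate bovine liver glycogen 30 ug; 50 mM citrate/phosphate pH 5.0, 0.01% Tween-20; 37 C, 40 min; Amplex Red detection 45 min RT; Hill fit → AC50.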
An asterisk follows results filed as active; ? = inconclusive; nt = not tested or not shown; ! = not active in a repeat; [ ] = dose if it differs, or a comment. In the library only some 0.4% were active in any assay of this set; here they are far more common. Calls follow the shape of the dose curve; as a rule, active = well fitted curve in the direction sought with a large enough effect; inconclusive = small, poorly fitted or top-dose-only effect, or another doubt; inactive = no such curve, though single readings can be large; an effect the other way counts as inactive or inconclusive.

SMILES	GAA spleen mod	GLA spleen mod	GLA inh pH 4.5	GAA inh	GAA glycogen mod
C/C(=N\NC(=O)c1ccccc1F)c1ccc2c(c1)Nc1ccccc1S2	-2%	5%	1	0%	25µM*
O=C(CN1C(=O)c2ccccc2S1(=O)=O)c1ccc(O)c(O)c1	0%	-2%	3	nt	14µM*
COc1ccc(C(=O)CN2C(=O)c3ccccc3S2(=O)=O)cc1Br	nt	nt	nt	nt	-11%[76.3 µM]
COC(=O)c1cc(NCc2ccc3c(c2)OCO3)ccc1N1CCOCC1	-5%	4%	-2	-7%	?
O=C1OC2(CCCCC2)OC(=O)C1=CNc1ccc2c(c1)OCO2	-1%	-7%	6	-4%	1%
CC(=O)Nc1ccc(Nc2nnc(-c3ccc(C)c(S(=O)(=O)NCCO)c3)c3ccccc23)cc1	nt	nt	nt	nt	-10%[76.3 µM]
Oc1ccc(N2CCN(C(=S)NCCc3ccccc3)CC2)cc1	-3%	3%	6	8%	25µM*
COC(=O)c1[nH]c2cc(OC)ccc2c1N	7%	9%	4	4%	35µM*
CC1=Nc2cccc3cccc(c23)N1	3%	-3%	-1	-5%	14µM*
N#Cc1c(/N=C/c2cc3ccccc3s2)sc2c1CCC2	0%	4%	8	-7%	-14%
Cc1nnc(N/N=C/c2c(O)n(-c3cccc(C(F)(F)F)c3)c(=O)c3ccccc23)[nH]c1=O	-3%	-7%	-4	-2%	25µM*
O=C(N/N=C/C1CCCCC1)c1ccccn1	4%	6%	-6	-4%	?
Cc1[nH]c2ccccc2c1/C=N/Nc1ccccc1[N+](=O)[O-]	2%	10%	2	-3%	6.3µM*
CN(C)c1cc(Cl)c2nonc2c1N	2%	-7%	2	nt	13µM*
O=[N+]([O-])/C(C=Nc1ccccc1O)=C\Nc1ccccc1O	-1%	-8%	-5	nt	3.5µM*
NCCCC[C@H](NC(=O)[C@@H]1CCCN1C(=O)[C@H](CO)NC(=O)[C@H](CC(=O)O)NC(=O)CNC(=O)[C@H](CCCN=C(N)N)NC(=O)CN)C(=O)O	-14%	-4%	nt	nt	nt
COc1cc(-c2nc3cnccn3c2Nc2ccc(C)cc2)ccc1O	-4%	1%	0	-1%	11µM*
CN(C)CCNc1c(N)c(=O)oc2ccccc12	5%	6%	5	11%	-1%
COc1cccc(/C=C2/C(=O)NN(c3ccc(C)c(C)c3)C2=O)c1	nt	nt	nt	nt	32µM*
COC(=O)c1ccccc1S(=O)(=O)N1CCc2nc(-c3ccc(OC)cc3C)c3c(c2C1)CO[C@@H](c1ccccc1)C3	5%[17.4 µM]	-3%[17.5 µM]	7	nt	nt
Cc1c(NCc2nc3ccccc3[nH]2)c(=O)n(-c2ccccc2)n1C	1%	4%	-10	-3%	11µM*
O=C1c2c(O)cc(O)cc2O[C@H](c2ccc(O)c(O)c2)[C@@H]1O	-4%	-12%	6	-6%[15.4 µM]	3.2µM*
CCOC(=O)CCCCC(=O)c1[nH]c(=O)[nH]c1CSc1nc(-c2ccccc2)c(C#N)c(=O)[nH]1	-22%	0%	-4	?	35µM*
CC(C)(C)n1nnnc1C(c1ccncc1)N1CCN(c2ccc(O)cc2)CC1 (stereo not given)	4%	6%	-2	-1%	18µM*
Cc1ccc2[nH]c(C)c(/C=N/Nc3nc4ccccc4s3)c2c1	-13%	-4%	1	-1%	16µM*
SMILES	GAA spleen mod	GLA spleen mod	GLA inh pH 4.5	GAA inh	GAA glycogen mod
NNc1ccc2nnc(C(F)(F)C(F)(F)C(F)(F)F)n2n1	4%	5%	6	8%	32µM*
N#C/C(=C\c1cc(O)c(O)c(O)c1)C(N)=O	?	-30%	-11	nt	5µM*
C/C(=C\C(=O)c1ccncc1)Nc1ccccc1O	-3%	10%	-17	-4%	25µM*
CC1(C)CC(=O)C(c2c[nH]c3ccccc23)C(=O)C1	-3%	1%	6	5%	10µM*
Cc1cc(=O)oc2cc(OCC(=O)NC(Cc3c[nH]c4ccc(O)cc34)C(=O)O)c(Cl)cc12 (stereo not given)	nt	nt	nt	nt	7.9µM*
Nc1nc(C2CC2)c(Sc2sc(N)nc2C2CC2)s1	2%	0%	-4	5%	6.3µM*
O=c1[nH][nH]c(C(F)(F)F)c1C=Nc1ccccc1	-4%	-11%	5	2%	4%
Cc1cc(Nc2ccc(Cl)cc2)n(-c2ccccc2)n1	15%	14%	-1	-3%	?
Oc1[nH]c2ccccc2c1C=Nc1ccc2c(c1)OCCO2	-10%	-10%	-7	-3%	32µM*
CCc1cccc(NC(=O)Nc2cccs2)c1	2%	2%	-15	1%	28µM*
O=C(NNc1ccc(-c2csnn2)cc1)c1ccccc1C(F)(F)F	4%	4%	0	1%	9.9µM*
COc1ccc(C(=O)NNC(=S)NC(=O)C(C)(C)C)cc1	-5%	-6%	2	1%	7.9µM*
C/C(=N\Nc1nc2ccccc2[nH]1)c1ccc2c(c1)OCO2	-7%	-10%	1	5%	?
O=C(NNc1ccc(-c2csnn2)cc1)c1cc(Cl)cc(Cl)c1	1%	-5%	1	nt	?
Cc1cc(C)cc(Nc2ccc(C(=O)O)cc2N)c1	-5%	?	18	?	?
Nc1ccc2nc(-c3ccc(Cl)cc3)[nH]c2c1	5%	16%	4	?	0%
CC(=O)c1sc(NS(=O)(=O)c2ccc(C)cc2)nc1C	-8%	0%	-3	6%	-2%
O=C1CC(c2ccc3c(c2)OCO3)c2cc(O)ccc2O1 (stereo not given)	-4%[119 µM]	8%[119 µM]	-7	nt	nt
CC(C)Oc1ccc(CNC(=O)c2ccc(NC(=O)N3CC(C)Sc4ccccc43)cc2)cc1 (stereo not given)	nt	nt	nt	nt	-7%[76.3 µM]
